Each sequence was assayed on VDR:RXRa (NR concentration 270 nM, RXRa partner concentration 90 nM) (assay: PBM binding z-score (relative to random genomic background probes); higher = stronger binding; sequences stand for … in GC…GCGATTGACAGCGTAGAATGAAGG).
Experimental: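 Protein-binding microarray (Agilent 4x180K custom design, double-stranded 60-nt probes: 5' GC cap, 34-nt variable region, 24-nt constant primer region; full probe sequence given). Purified or IVT nuclear receptor:RXRα heterodimers (3:1 NR:RXRα, mostly 270:90 nM) or homodimers were incubated for 1 h in PBS with 2% milk and no ligand, then detected with Alexa488 antibodies. Fluorescence from o1-orientation probes (~5 replicates averaged) was converted to z-scores against 500 random hg19 background probes. Variable regions are seed direct-repeat (DR0–DR5) sites, all their single-nucleotide variants and half-site ablations.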

Row | Sequence | PBM binding z-score
1 | AGAATGAGGTTATTAAGAGCAGGGAATTGCGGTC | 2
2 | CGTCCAAGGTCATCGGAGGTCAGTGAAGACAGAT | 7.04
3 | ACTCGCAGGACAAAGGTCAGAGCTACGCCAGTGA | 2.77
4 | CAAACTAGGTCACCGGAAGGTCAAAGTACGCATG | 6.17
5 | CCGACTGTGGCAAGGTTACCATAACGCACAGCCA | 0.0735
6 | ATTTCTAGGTAAAAGTTCAGTGAATCCCGAGGAT | 1.77
7 | GCGACTGGGGCATCAGCCGGTTACCATAACTTAA | -0.669
8 | CGAACTAGGTCAAGGTCAAAGTCGGTTTGTGCCA | 4.97
9 | TCGAATAGGTTACCAATGGGGCATTCAGCTTTCT | 0.811
10 | ATCTCTAGGTAACAAGTGCAGTGAAAGAGAGGAC | 0.287
11 | ATCGAAAGGTCGAAGGTGAATATACCCACCCGAA | 3.08
12 | GCTTGTAGATCAAGGTTTAGAAAGACTAAGCTAA | -0.245
13 | CCTCGGGGGACAACAGGAGGTCAGAGCTGCCAGA | 2.71
14 | TAGCCTAGGTCATGGGCCAGTAAACCACGCGAAC | 2.07
15 | CCTTGCAGGCCAGGGTCACTCAAGCATTTCGCTT | 2.69
16 | GCTATTAGTTGAGAGGGCAACCGAATGATTCTCG | 0.311
17 | CCTAGCAGGCAAGGGTCACTCAAGCATTTCGCTT | 2.81
18 | GCTAGCAGGCCTTTTGGGTCACTCAATGACGGGC | -0.0926
19 | AGAAAGAGGTTAAGATCAGGGAAACAGAATACAT | 1.25
20 | CGTCAAAGTTCAACTAACGTAACGTAAAGCACGC | 4.1

Row | Sequence | PBM binding z-score
21 | TCATATAGGTAATTCAGGTGAAAGTCGGCATCTA | 1.11
22 | ATTGAAAGGTCGAGGTGAGTATAGAGAAAGGGAA | 2.87
23 | TTACCAAGGAGAAAGGTCGTTGATGCACGCCTTG | 1.49
24 | ACTATTAGTTGACTTAGGGCAGCCGATACGACGC | 0.0476
25 | TTACCAAGGTGAGCTGAGGTCGTCGATCCAACTC | 3.49
26 | TCTAGTTGGTCATAGGTCACACACTCGAAATGCG | 3.19
27 | CGTTCAAGGTCAATGCTAGGTCAGTGAAAGCATT | 4.78
28 | TCTCGGAGGACACGAGAGGTCAGAGCTCGACATC | 3.41
29 | TTACCAAGGTGAAGGACGTTGATCCCTCTGTAGA | 0.111
30 | GTACCAAGGTGAATAGGTCGTTGAAGAGTAGGCG | 1.01
31 | TCTAGCAGGCCAGAGGATCACTCAAGAGGTACGG | -0.662
32 | ATCTCTAGGTAACCAAGTCCAGTGAATGCCGAAC | 0.999
33 | CGAACTAGCTCATCCAGGACAGTGAATACATTGA | -0.134
34 | ACAGACAGGTGATTAAGGTAACTCAGGCTATCAT | 0.713
35 | TAGCCTAGGTCAATGGGCCAGTATAGTACGCATC | 1.1
36 | ACTTACGGGCCAACGAGGTTATAGCACGCGTATA | 3.84
37 | TAGGCTAGGTCATTCAGGGGCCAGTATAGAAAGC | 3.24
38 | TGAATGAGGTTATACGATCAGGGAACGTTGCAAA | 0.918
39 | CAAACTAGGTCAAGAGGTCTAAGTCCGCTTCCCG | 3.91
40 | ACTAGCAGGCCAAGTTGGGGTCACTCAAACAAAG | 4.77

Source: the supplement of paper PMC6555819
